# The supplement of paper PMC10981050
# Several values for one entry are separate records, joined by “and”; a condition that tells them apart may be missing. Identical values can stand only once. Counter-ions that a name gives are not always drawn.
# How the values were obtained:
# Assay in all cases: cell viability relative to vehicle control; higher = less cytotoxic
# Conditions in all cases: 10 µM
# K562 = tested on: K562
# In short: (§1)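 Four leukaemia lines, as CRISPR-edited mutant clones and isogenic wild-type clones, were tested against Selleck bioactive, kinase and epigenetic probe libraries after removal of identity-inconsistent compounds. Cells were exposed to a single 10 µM dose for 48 h, and CellTiter-Glo luminescence was then read. Viability was calculated relative to the on-plate vehicle control.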
# MARIMO = tested on: MARIMO
# In short: as §1
# MOLM14 = tested on: MOLM14
# In short: as §1
# OCI-AML2 = tested on: OCI-AML2
# In short: as §1
SMILES,cell viability (K562; SRSF2 genotype: SRSF2 P95H/wt),cell viability (K562; SRSF2 genotype: SRSF2 wt/wt) [%],cell viability (MARIMO; SRSF2 genotype: SRSF2 P95H/wt) [%],cell viability (MARIMO; SRSF2 genotype: SRSF2 wt/wt) [%],cell viability (MOLM14; SRSF2 genotype: SRSF2 P95H/wt) [%],cell viability (MOLM14; SRSF2 genotype: SRSF2 wt/wt) [%],cell viability (OCI-AML2; SRSF2 genotype: P95H/wt) [%],cell viability (OCI-AML2; SRSF2 genotype: wt/wt) [%]
CC1(N)CCN(c2cnc(-c3cccc(Cl)c3Cl)c(N)n2)CC1 [SHP099 hydrochloride],64.7% and 71.4%,71.9,96,106,29.6,22.8,25.4,38.7
CC(C)(N)C(=O)N[C@H](COCc1ccccc1)C(=O)N1CCC2(CC1)CN(S(C)(=O)=O)c1ccccc12 [Ibutamoren mesylate],91.5% and 97.4%,90,81.1,92,80.1,89.5,82.3,78.9
OCC(O)C(O)C(O)C(O)CO (centres undefined) [Dulcitol],102% and 104%,99.7,105,107,99.9,106,105,103
CC1(C)O[C@@H]2C[C@H]3[C@@H]4C[C@H](F)C5=CC(=O)C=C[C@]5(C)[C@@]4(F)[C@@H](O)C[C@]3(C)[C@]2(C(=O)CO)O1 [Fluocinolone acetonide (Flucort-N)],95% and 96%,92.6,98.3,104,95.6,91.6,100,109
CC[C@H]1OC(=O)[C@H](C)[C@@H](O[C@H]2C[C@@](C)(OC)[C@@H](O)[C@H](C)O2)[C@H](C)[C@@H](O[C@@H]2O[C@H](C)C[C@H](N(C)C)[C@H]2O)[C@](C)(O)C[C@@H](C)CN(C)[C@H](C)[C@@H](O)[C@]1(C)O [Azithromycin],90.3% and 86.4%,89.5,83.2,90.4,92.1,89.4,75.7,82.3
CS(=O)(=O)Nc1cc2occ(NC=O)c(=O)c2cc1Oc1ccccc1 [Iguratimod],107% and 95.3%,110,107,107,99.1,108,117,123
CN[C@H]1CN(c2ccc3c(=O)c(C(=O)O)cn(-c4nccs4)c3n2)C[C@@H]1OC [Voreloxin (SNS-595) hydrochloride],74% and 88.4%,79.8,20.8,36,21.3,7.31,15.6,19.9
O=c1oc2cc(O)ccc2c2ccc(O)cc12 [S5312 Urolithin A.cdx],98.3% and 101%,106,99.9,98.3,97.4,105,89,94.5
Cn1cc(/C=C/C(=O)c2cccc(F)c2)cc1/C=C/C(=O)NO,90.3% and 97.5%,99.5,61.5,72.4,70.1,64.5,59.5,65.3
COC(=O)c1ccco1 [Methyl furan-2-carboxylate],108% and 99.5%,113,101,99.5,107,110,111,115
CCc1nc(N)nc(N)c1-c1ccc(Cl)cc1 [Pyrimethamine],73.7% and 96.8%,36.4,95.2,99.7,102,92.3,107,102
CCCSc1ccc2[nH]c(NC(=O)OC)nc2c1 [Albendazole (Albenza)],19.1% and 33.6%,30.6,9.83,11.3,6.95,2.47,5.18,12.9
CCNC(=O)c1[nH]nc(-c2cc(Cl)c(O)cc2O)c1-c1ccc(OC)cc1,19.1% and 31.3%,23.6,33.6,28.2,2.11,1.17,12.6,19.3
CC(NCCc1ccc(O)cc1)C(O)c1ccc(O)cc1 (centres undefined) [Ritodrine hydrochloride (Yutopar)],106% and 102%,96.3,100,106,98.6,99.8,104,107
COc1ccc2c(c1)c(C1=C(c3c[nH]c4ccccc34)C(=O)NC1=O)cn2CCCN(C)C,84.2% and 80.9%,74.5,69.8,85.8,30.9,25.9,31.8,49.9
COc1cccc(/C=N/N(C(=O)C(F)(F)F)c2ccc(C)cc2C)c1,90.5% and 95.3%,99.8,83.5,102,98.5,105,101,106
CC1(C)OC[C@@H](COC(=O)CCc2ccc(OC[C@@H](O)CNCCNC(=O)N3CCOCC3)cc2)O1 [Landiolol hydrochloride],93.9% and 87.6%,101,97.6,92.6,97.6,98.2,98.3,102
CO[C@H]1C[C@H](O[C@@H]2/C(C)=C/C[C@@H]3C[C@@H](C[C@]4(CC[C@H](C)[C@@H](C5CCCCC5)O4)O3)OC(=O)[C@@H]3C=C(C)/C(=N/O)[C@H]4OC/C(=C\C=C\[C@@H]2C)[C@]43O)O[C@@H](C)[C@@H]1O [Selamectin],16.6% and 37.1%,27.3,3.71,4.17,38.4,17,10.6,24.5
CN1CCN(CCOc2cc(OC3CCOCC3)c3c(Nc4c(Cl)ccc5c4OCO5)ncnc3c2)CC1 [Saracatinib (AZD0530)],7.73% and 16.1%,9.65,97.1,107,50.3,55.9,73.4,63.4

SMILES,cell viability (K562; SRSF2 genotype: SRSF2 P95H/wt),cell viability (K562; SRSF2 genotype: SRSF2 wt/wt) [%],cell viability (MARIMO; SRSF2 genotype: SRSF2 P95H/wt) [%],cell viability (MARIMO; SRSF2 genotype: SRSF2 wt/wt) [%],cell viability (MOLM14; SRSF2 genotype: SRSF2 P95H/wt) [%],cell viability (MOLM14; SRSF2 genotype: SRSF2 wt/wt) [%],cell viability (OCI-AML2; SRSF2 genotype: P95H/wt) [%],cell viability (OCI-AML2; SRSF2 genotype: wt/wt) [%]
CS(=O)(=O)Nc1ccc([N+](=O)[O-])cc1Oc1ccccc1 [Nimesulide],105% and 109%,99.8,102,108,109,103,101,110
CC(C)=CCCC(C)(O)C1CCC2(C)C1C(O)CC1C3(C)CCC(OC4OC(CO)C(O)C(O)C4OC4OC(CO)C(O)C(O)C4O)C(C)(C)C3CCC12C [(20R)Ginsenoside Rg3],105% and 103%,99.1,107,122,108,109,105,128
COc1cc(-c2oc3cc(O)cc(O)c3c(=O)c2O)ccc1O [Isorhamnetin],87.2% and 88.3%,86.6,83.4,92.4,71.8,79.4,81.1,89
Cc1nc2n(c(=O)c1CCN1CCC(c3noc4cc(F)ccc34)CC1)CCCC2O (centres undefined) [Paliperidone],84.4% and 93.4%,80.7,90.2,93.2,83.5,91.8,89,91.2
CCC(=O)OCC(=O)[C@@]1(OC(=O)CC)[C@@H](C)C[C@H]2[C@@H]3CCC4=CC(=O)C=C[C@]4(C)[C@@]3(F)[C@@H](O)C[C@@]21C [Betamethasone Dipropionate (Diprolene)],96.7% and 103%,98.8,106,109,94.5,96,113,120
CC(C)(C)OC(=O)Nc1ccc(-c2cc(C(=O)NCCCCCCC(=O)NO)no2)cc1,1.43% and 12.4%,5.74,9.27,11.5,0.79,0.64,1.39,2.31
CC1=CC(=O)NS(=O)(=O)O1 [Acesulfame Potassium],96.3% and 96.7%,96.3,98.1,94.4,98.9,97.8,89.1,105
C[C@@H]1CC[C@]2(C(=O)O[C@@H]3O[C@H](CO)[C@@H](O)[C@H](O)[C@H]3O)CC[C@]3(C)C(=CC[C@@H]4[C@@]5(C)CC[C@H](O)[C@@](C)(CO)[C@@H]5CC[C@]43C)[C@@H]2[C@]1(C)O [Pedunculoside],109% and 108%,113,108,97.5,107,108,106,104
CC(C)Oc1ccc(-c2nn([C@@H](C)c3oc4ccc(F)cc4c(=O)c3-c3cccc(F)c3)c3ncnc(N)c23)cc1F,89.1% and 94.3%,87.6,84.8,94.9,77,71.8,67.4,72.3
CCCCCCCCCCCCc1ccc(S(=O)(=O)Nc2nncs2)cc1,107% and 104%,102,105,109,105,106,98.7,111
c1ccc(-c2[nH]ncc2-c2ccnc3ccccc23)nc1,105% and 109%,105,107,106,109,104,112,105
CN(C)[C@@H](CCOc1cccc2ccccc12)c1ccccc1 [Dapoxetine hydrochloride (Priligy)],65.8% and 82.9%,73,52.7,59,53.9,58.8,58.9,63.1
CCCC[S+]([O-])c1sc2nc(-c3cccs3)cc(-c3ccccc3)c2c1N (centres undefined),94.5% and 97%,92.9,95,109,103,99.4,98.7,98.8
COc1cc2c(N3CCN(C(=O)Nc4ccc(OC(C)C)cc4)CC3)ncnc2cc1OCCCN1CCCCC1 [Tandutinib (MLN518)],86.7% and 96.2%,83.2,83.7,100,17.1,14.4,34.3,43.5
Nc1ncnc2c1ncn2[C@@H]1O[C@H](CO)C[C@H]1O [Cordycepin],94.3% and 102%,89.3,90.4,99,102,102,94.1,112
OC[C@H]1O[C@@H](OCCc2ccc(O)cc2)[C@H](O)[C@@H](O)[C@@H]1O [Salidroside (Rhodioloside)],101% and 105%,102,106,104,105,109,101,94.6
CCC(CC)(NC(=O)C(C)C)C(=O)N[C@@H](CCCN=C(N)N)C(=O)NC1(C(=O)NC(c2ccc(F)cc2)c2ccc(F)cc2)CCCC1,98.6% and 103%,106,93.8,98.3,93.4,99.3,97.9,108
COC(=O)C1=C(C)NC(C)=C(C(=O)OC(C)C)C1c1cccc2nonc12 (centres undefined) [Isradipine (Dynacirc)],95.3% and 96.5%,97.3,99.4,103,101,100,93.2,99.5
Cc1cccc(C#Cc2ccccc2)n1,97.1% and 102%,104,102,94.5,111,110,89.3,87.5
